Data on 22 compounds can be found in PubChem BioAssay (NCATS).

Assay [1] has as its system HaCat. As to the kind of experiment: Cytotoxic Profiling of Annotated Libraries Using Quantitative High-Throughput Screening (AID 1296008). For max response: % is set by controls: 0 for no effect and ±100 for the full control effect. Note: nearly all actives have a fitted effect of over 60% in size. The settings on record: Five cell lines viability, CellTiter-Glo ATP luminescence, 48-72 h; max response: stronger effect = lower value. In outline:
(§1)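 Cytotoxicity was measured as CellTiter-Glo ATP luminescence, read after 10 min at room temperature. Compound treatment of the cells lasted 48 or 72 hr at 37 degrees Celsius in a qHTS format.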
On the technique in general: In ATP-based viability assays light output follows the ATP content of the culture.

Assay [2] relates to KB-3-1. The assay is described as above. To be noted: Five cell lines viability, CellTiter-Glo ATP luminescence, 48-72 h; max response: stronger effect = lower value. In outline: as §1
The test system of assay [3] is HACAT. The assay can be described thus: qHTS assay to identify novel small-molecules to repurpose for Merkel cell carcinoma treatment (AID 1296009). Note: nearly all actives have a fitted effect of over 60% in size. To be noted: MCC and control cell lines, CellTiter-Glo viability, 72 h; at 44.8 µM (top of the series) unless noted. The method in brief:
(§2)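 After compound transfer in DMSO, plates were kept 72 hr at 37 degree celsius. Luminescent ATP signal from CellTiter-Glo served as viability measure, normalized against DMSO and no-cell controls.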

Assay [4] concerns C33A. The assay can be described thus: Primary qHTS to identify gynecologic anti-cancer compounds using libraries of approved drugs and bioactive compounds (AID 1345084). For activity change, negative = cytotoxicity: % is set by controls: 0 for no effect and ±100 for the full control effect. Note: nearly all actives have a fitted effect of over 55% in size. To be noted: Gynecologic cancer cell panel viability, ATPlite luminescence, 48 h; series mostly up to 57.5 µM. In outline:
(§3)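 Cytotoxicity screen measuring ATP content by luciferase luminescence. Each compound is applied at five concentrations for 48 h at 37 C with 5% CO2.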
Background: In qHTS, concentration-response curves come from the screen itself.

Assay [5] concerns NIH3T3. The assay can be described thus: Cytotoxic Profiling of Annotated Libraries Using Quantitative High-Throughput Screening (AID 1296008). For max response: % is set by controls: 0 for no effect and ±100 for the full control effect. Note: nearly all actives have a fitted effect of over 60% in size. The settings on record: Five cell lines viability, CellTiter-Glo ATP luminescence, 48-72 h; max response: stronger effect = lower value. In outline:
as §1

Assay [6] has as its system CAOV3. The assay can be described thus: Primary qHTS to identify gynecologic anti-cancer compounds using libraries of approved drugs and bioactive compounds (AID 1345084). For activity change, negative = cytotoxicity: % is set by controls: 0 for no effect and ±100 for the full control effect. Note: nearly all actives have a fitted effect of over 55% in size. To be noted: Gynecologic cancer cell panel viability, ATPlite luminescence, 48 h; series mostly up to 57.5 µM. In outline:
as §3

The subject of assay [7] is CASKI. Described as above. To be noted: Gynecologic cancer cell panel viability, ATPlite luminescence, 48 h; series mostly up to 57.5 µM. In outline:
as §3

In assay [8] the test system is HeLa. Described as above. The settings on record: Gynecologic cancer cell panel viability, ATPlite luminescence, 48 h; series mostly up to 57.5 µM. In outline: as §3
For assay [9], the system named is Es-2. The assay is described as above. The settings on record: Gynecologic cancer cell panel viability, ATPlite luminescence, 48 h; series mostly up to 57.5 µM. The method in brief:
as §3

The subject of assay [10] is Hek293T. The assay is described as above. The settings on record: Gynecologic cancer cell panel viability, ATPlite luminescence, 48 h, control line for the selectivity index; series mostly up to 57.5 µM. The method in brief: as §3
In assay [11] the test system is JEG-3. Described as above. To be noted: Gynecologic cancer cell panel viability, ATPlite luminescence, 48 h; series mostly up to 57.5 µM. The method in brief: as §3
The test system of assay [12] is OV90. Described as above. The settings on record: Gynecologic cancer cell panel viability, ATPlite luminescence, 48 h; series mostly up to 57.5 µM. The method in brief: as §3
Assay [13] relates to PA-1. Described as above. The settings on record: Gynecologic cancer cell panel viability, ATPlite luminescence, 48 h; series mostly up to 57.5 µM. In outline: as §3
Assay [14] deals with HEK293T. As to the kind of experiment: qHTS assay to identify novel small-molecules to repurpose for Merkel cell carcinoma treatment (AID 1296009). Note: nearly all actives have a fitted effect of over 60% in size. To be noted: MCC and control cell lines, CellTiter-Glo viability, 72 h. In outline:
as §2

Results filed as inconclusive are left out. Values without a mark were called inactive. Activity calls are given as the source filed them. Calls come from the whole dose curve; as a rule, active = well fitted curve in the direction sought with a large enough effect; inconclusive = small, poorly fitted or top-dose-only effect, or another doubt; inactive = no such curve, though single readings can be large; an effect the other way counts as inactive or inconclusive.
Potency is the fitted concentration of half-maximal effect.

Take `COc1ccc(-c2ccccc2)cc1NS(=O)(=O)c1cc(Cl)cc(Cl)c1O`: the outcome in assay [1] was inactive. In assay [2], the max response is 4.02%. For the same compound, in [3], the outcome was “inactive [at 17.4 µM]”. In addition, the Potency result in [4] was “inactive”.

On to `NC(=O)c1ccccc1Nc1ccnc(Nc2cccc(O)c2)n1`, for which the Potency in assay [1] was 5.8 µM (active); in assay [2] it was 8.2 µM (active); in assay [5], 7.31 µM (active); in assay [6], 8.91 µM (active); in assay [7], 12.6 µM (active); in assay [8], 3.16 µM (active). Also, the Potency result in [4] is “inactive”.

Turning to `COc1ccc(C2=NC(c3ccc(Cl)cc3)C(c3ccc(Cl)cc3)N2C(=O)N2CCNC(=O)C2)c(OC(C)C)c1` (stereo not given), the compound was classed as inactive in [1], in [2] and in [3]. The Potency entry in [4], in assay [6], in assay [7], in [9], in assay [8] and in assay [10] was “inactive” in each case. The Potency entry in assay [11] and in assay [12] was “inactive” each time.

As to `O=C(NCCN1CCOCC1)c1cc2c(Oc3ccc(NC(=O)C4(C(=O)Nc5ccc(F)cc5)CC4)cc3)ccnc2[nH]1`, the max response was -28.8% in [1] and 4.4% in [2]. In addition, the Potency in assay [5] is 6.51 µM (active). Besides, the Potency entry in assay [4], in assay [6], in assay [7], in [8], in assay [10] and in [11] was “inactive” in each case. For the same compound, the Potency result in assay [13] was “inactive”.

Regarding `COc1cc(F)c(F)c(Nc2ccc(I)cc2F)c1NS(=O)(=O)C1(CC(O)CO)CC1` (stereo not given), the Potency in [1] was 14.6 µM (active); in assay [5], 5.17 µM (active). For the same compound, in [2], the max response is -14.8%. In addition, the Potency entry in assay [4], in assay [7], in [8], in assay [10], in assay [11] and in [13] was “inactive” in each case.

As for `CC1=C(c2ccc(NC(=O)c3c(F)cccc3F)cc2)CN(c2nccs2)CC1`, the max response in [1] is -2.64%; in assay [5] it was -1.55%. For the same compound, in assay [2], the outcome was inactive. For the same compound, the Potency entry in assay [4], in [6], in assay [7], in assay [9], in [8] and in assay [10] was “inactive” in each case. In addition, the Potency result in assay [13] was “inactive”.

`C=C1/C(=C/C=C2\CCC[C@]3(C)[C@@H]([C@@H](C)OCCC(O)(CC)CC)CC[C@@H]23)C[C@@H](O)C[C@@H]1O`: the max response was -5.69% in [1], -12.7% in assay [2] and -34.7% in assay [5]. The Potency result in assay [4], in assay [6], in assay [7], in assay [9], in [8] and in assay [12] was “inactive” in each case. Moreover, the Potency result in assay [13] was “inactive”.

As to `CC1CCC(=O)CC(SCC(O)C(=O)O)CCC(=O)O1` (stereo not given), the figures for the max response in [1], in assay [2] and in [5] were -8.22%, -25.6% and -15.1%, respectively. Moreover, the Potency entry in assay [4], in assay [7], in assay [9], in assay [8], in [10] and in [11] was “inactive” each time. Moreover, the Potency result in [12] and in [13] was “inactive” each time.

Turning to `Cn1c(=O)c(F)c(Nc2ccc(I)cc2F)c2c(=O)n(CC(O)CO)cnc21` (stereo not given), the Potency in [1] is 6.51 µM (active); in assay [5], 1.3 µM (active); in [9], 3.16 µM (active). Also, the max response in assay [2] was -14.5%. The Potency result in assay [4], in assay [6], in assay [8], in [10] and in [11] was “inactive” each time.

For the compound `C=C1C(=O)O[C@@H]2/C=C(\C)CC/C=C(\C)CC[C@@H]12`, the call in assay [1] and in assay [3] was inactive. Further, the max response in assay [2] is -12.1%. For the same compound, the Potency entry in assay [4], in assay [7], in assay [9], in assay [8], in assay [10] and in assay [12] was “inactive” in each case.

With `C=C1/C(=C/C=C2\CCC[C@]3(C)[C@@H]([C@H](C)CC[C@@H](O)C(C)(C)O)CC[C@@H]23)C[C@@H](O)C[C@@H]1O`, the max response in assay [1] is -0.344%; in [2] it was -22.3%. Also, the Potency in assay [5] is 0.0146 µM (active). For the same compound, the Potency result in [7] and in assay [9] was “inactive” each time.

For `O=C(NCCCCCCCCNC(=O)C(Cl)Cl)C(Cl)Cl`, the max response in assay [1] was -4.24%; in assay [2], -9.66%; in assay [5] it was -14.9%. Besides, the Potency result in assay [4], in assay [9], in [8], in assay [10], in assay [11] and in assay [13] was “inactive” each time.

`C=C1C(=O)O[C@@H]2/C=C(\CO)CC/C=C(/C=O)C[C@H](O)[C@@H]12`: the max response in [1] is -0.314%. The outcome in assay [2] was inactive. The Potency in [14] is 18.4 µM (active). Besides, the Potency entry in assay [4], in [7], in [8], in assay [11] and in assay [12] was “inactive” each time.

Turning to `O=c1nc(-c2ccccn2)sc2ccccc12`, the compound was classed as inactive in [1] and in assay [3]. Further, the max response in [2] was 3.79%. For the same compound, the Potency entry in assay [4], in [6], in assay [7], in assay [9], in assay [8] and in assay [10] was “inactive” throughout. Further, the Potency result in [11], in [12] and in [13] was “inactive” in each case.

Take `COc1ccc(OC)c(-c2ccc(NC(=O)c3ccncc3F)cc2)c1`: the max response in assay [1] was -19.1%; in assay [2], -12.6%; in assay [5], 0.707%. The Potency entry in assay [4], in assay [7], in assay [9], in assay [8], in assay [10] and in assay [11] was “inactive” in each case. For the same compound, the Potency result in [12] and in assay [13] was “inactive” throughout.

For `CC(=O)Nc1cccc(-c2csc(Nc3cc(C)ccn3)n2)c1`, the max response in assay [1] is -25.9%; in [2], -18.5%; in assay [5], -21%. Further, the Potency entry in assay [4], in [6], in assay [7], in [8], in assay [11] and in assay [12] was “inactive” each time.

Regarding `Cn1c(CO)c(-c2ccccc2)c2cc([N+](=O)[O-])ccc21`, the values for the max response in [1], in assay [2] and in assay [5] were -23.7%, -20.1% and -3.34%, respectively. Moreover, the Potency entry in [4], in assay [7], in assay [9], in assay [10], in [11] and in assay [12] was “inactive” in each case. Also, in assay [13], the Potency result was “inactive”.

As to `CN(C)CCn1cc(-c2ccc(F)cc2)c(-n2cccc2)n1`, the max response is 4.28% in assay [1], -2.07% in [2] and -6.89% in assay [5]. For the same compound, the Potency result in assay [4], in assay [7], in assay [9], in assay [8], in [10] and in assay [11] was “inactive” each time. For the same compound, the Potency entry in assay [12] and in [13] was “inactive” each time.

As for `COC1C(O)C(OC2CCC3(C)C(CCC45CCC6C7(COC(=O)C7)OC4(O)C6(C)CCC35)C2)OC(C)C1OC1OC(CO)C(OC2OC(CO)C(O)C(O)C2O)C(O)C1O` (stereo not given), in assay [1], the result was inactive. Besides, the max response in [5] was 1.1%. Also, the outcome in [3] is “inactive [at 9.27 µM]”. For the same compound, the activity change, negative = cytotoxicity was 5.13% [at 11.6 µM] in assay [6], 22.8% [at 11.6 µM] in assay [7], -19.8% [at 11.6 µM] in [8] and -0.158% [at 11.6 µM] in assay [12].

Consider `CC(C)(O)C(=O)N1CCN(c2ccc(C(F)(F)F)c(C3=C(c4c[nH]c5ccccc45)C(=O)NC3=O)c2)CC1`, for which the compound was called inactive in assay [1] and in assay [3]. The max response in [5] was -9.17%. The Potency result in assay [6], in assay [7], in assay [9], in [10], in assay [12] and in assay [13] was “inactive” throughout.

Turning to `C/C=C(\C)C(=O)O[C@H]1C=CC(=O)O[C@H]1/C=C/[C@@H](O)[C@H](C)O`, the max response in assay [1] was -16.7%; in [2], -19.4%. Besides, the Potency entry in assay [4], in [6], in assay [7], in [8] and in [12] was “inactive” in each case.

Take `O=C(Nc1ccc(C(F)(F)F)cn1)N1CCN(c2ncccc2C(F)(F)F)CC1`: the outcome in assay [1] and in assay [3] was inactive. For the same compound, the max response in [5] was -8.79%. The Potency result in [4], in [6], in [7], in [9], in assay [8] and in assay [10] was “inactive” each time. Moreover, the Potency result in [11], in [12] and in [13] was “inactive” throughout.
